# An excerpt weighted towards active compounds, which were near 7.9% of everything screened.
# SW480 rereplic – inducers of DNA re-replication in SW480 colon cancer cells | 340,000 compounds, 1.8% hits | SW480 DNA re-replication, Hoechst DNA content imaging, 48 h | Potency, µM (series often up to 46.1 µM), inactives show at the top dose re-replication activation, actives largely listed as activators; note: % of control where 0% means no effect; nearly all actives have a fitted effect of over 55% in size
#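 Hoechst fluorescence of nuclei (405 nm excitation, 500-530 nm emission) measured by plate-scanning imager after 48 hr compound exposure at 37 C; re-replication scored as increased number of nuclei with elevated intensity.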
# MCF10A rereplic – induces DNA re-replication in MCF 10a normal breast cells | MCF 10A DNA re-replication, Hoechst nuclear intensity, 48 h | Potency, µM (top dose mostly 46.1 µM), without a hit: at the top dose activity, positive = re-replication, actives largely listed as activators | 350,000 compounds, 2.9% hits | AID 624296; note: % of control where 0% means no effect; nearly all actives have a fitted effect of over 50% in size
# KB-V1 MDR tox – KB-V1 MDR subline cytotoxicity | 400,000 compounds, 3.4% hits | AID 1347076 | Potency, µM (titrated, usually from 46.1 µM), actives largely listed as cytotoxic | KB-V1 MDR cells viability, CellTiter-Glo, 72 h; note: % is set by controls: 0 for no effect and ±100 for the full control effect; nearly all actives have a fitted effect of over 60% in size
#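 Drug-selected KB-V1 cells, grown in DMEM lacking phenol red with 10% FBS, receive compound titrations; after three days at 37 degrees C, surviving cell ATP is quantified by CellTiter-Glo luminescence and responses normalized and curve-fitted.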
# HT1080 IDH1KD tx – toxicity to HT-1080 IDH1 knockdown cells (counter line). HT-1080 IDH1 knockdown viability, ATP luminescence, 48 h. Potency, µM (series often up to 46.1 µM), for the others: top-dose activity, negative = toxicity, hits mostly cytotoxic. 360,000 compounds, 2% hits. AID 686971;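 note: 0% = DMSO wells and -100% = cell-free medium wells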
#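 CellTiter-Glo luminescence after 48 h compound exposure at 37 degrees C of IDH1-knockdown HT-1080 cells in 5% FBS RPMI. %Activity scaled between DMSO wells and cell-free media wells, with curves fitted and assigned curve classes.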
# KB-3-1 cytotox – KB-3-1 parental cell cytotoxicity | KB-3-1 viability, CellTiter-Glo ATP luminescence, 72 h | Potency, µM (doses to about 46.1 µM), hits mostly cytotoxic | 400,000 compounds, 1.4% hits; note: % is set by controls: 0 for no effect and ±100 for the full control effect; nearly all actives have a fitted effect of over 60% in size
#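 KB-3-1 parental drug-naive adenocarcinoma cells in DMEM/10% FBS, incubated 72 h at 37 C with pin-transferred compounds across a concentration series. Viability by CellTiter-Glo luminescence; concentration-response curves fitted after normalization.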
# HT1080NT lethal – kills 2HG-producing HT-1080-NT fibrosarcoma cells; HT-1080-NT fibrosarcoma viability, CellTiter-Glo ATP luminescence, 48 h; AID 686970; Potency, µM (titrated, usually from 46.1 µM), for inactives: at the top dose activity, negative = less viability, actives largely listed as cytotoxic; 360,000 compounds, 1.6% hits;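 note: NT is the 2HG producing partner of a matched IDH1 knockdown line; 0% = DMSO-treated cells and -100% = media-only wells without cells; nearly all actives have a fitted effect of over 55% in size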
#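 HT-1080-NT; 750 cells/well; 5% FBS RPMI; 48 h compound, 37 degrees C; CellTiter-Glo luminescence; curve fitting and curve-class assignment.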
# * = called active by the depositor; i = inactive; ? = inconclusive; . = no result given; ! = not confirmed by another sample; [ ] = another dose, or the depositor's remark. Calls come from the whole dose curve; as a rule, active = well fitted curve in the direction sought with a large enough effect; inconclusive = small, poorly fitted or top-dose-only effect, or another doubt; inactive = no such curve, though single readings can be large; an effect the other way counts as inactive or inconclusive. Potency is the fitted concentration of half-maximal effect.
SMILES,SW480 rereplic,MCF10A rereplic,KB-V1 MDR tox,HT1080 IDH1KD tx,KB-3-1 cytotox,HT1080NT lethal
CN1C2CCC1/C(=C/c1ccccn1)C(=O)/C2=C\c1ccccn1,?,?,?,0.82µM*,0.92µM*,1.2µM*
O=C(Oc1ccc(Br)cc1)C1CC(=O)N(c2ccc(F)cc2)C1 (centres undefined),-5%,?,i,3%[9.24 µM],i,3%
COc1cc2c3cc1Oc1c(OC)c(OC)cc4c1[C@H](Cc1ccc(cc1)Oc1cc(ccc1O)C[C@H]3N(C)CC2)N(C)CC4,16%,45%,?,?,i,?
O=c1[nH]c2ccccc2n1C1CCN(C(c2cc3ccccc3o2)c2nnnn2Cc2ccccc2)CC1 (centres undefined),.,.,?,8.2µM*,?,10µM*
CCCCCCn1c(=O)c(C(=O)Nc2ncccc2O)c(O)c2ccccc21,-3%,-7%,?,-3%,7.3µM*,5%
O=C(Nc1ccccc1OC(=O)N1CCOCC1)N1CCOCC1,-1%,2%,i,13%,i,15%
CCCNS(=O)(=O)c1ccc(OCC(=O)N2CCN(Cc3ccccc3)CC2)cc1,2%,3%,8.2µM*,-12%,?,-2%
COC(=O)C1=C(c2cccc(OCc3ccccc3)c2)C[C@@H]2CC[C@H]1N2C(=O)NCc1ccc(F)cc1,11%,5%,?,-11%,i,12%
CCC(=NCC1CCCO1)c1c(O)n(-c2ccccc2)c(=O)[nH]c1=O (centres undefined),15%,-16%,i,0%,i,0%
Cc1ccc(C(C)C)c(OCCn2c(=O)oc3ccccc32)c1,?,?,?,-9%,i,-3%
COc1cc2c(cc1O)[C@@H]1Cc3ccc(OC)c(O)c3CN1CC2,?,?,7.3µM*,2.6µM*,5.8µM*,2.6µM*
Cc1ccc(N2C(=O)NC(=O)/C(=C/c3ccoc3)C2=O)cc1,0%,-1%,i,4%,?,8%
CCN(C(=O)COC(=O)c1cc(C)n(C2CC2)c1C)c1ccccc1,-2%,?,2.6µM*,20%,i,4%
CCOC(=O)[C@]12Cc3cc(Cl)ccc3[C@H]1N(CC(=O)OC)C(=O)c1ccccc12,.,.,12µM*,7.3µM*,3.7µM*,5.8µM*
O=C1CC23c4ccccc4N4C(=O)CC5OCC=C6CN1C2CC6C5C43 (centres undefined),0%,1%,15µM*,11%,i,11%
Cc1nc2cc(C(=O)N3CCC4(CC3)OCCO4)ccc2n1-c1ccc(Br)cc1,1%,3%,i,0%,i,2%
O=[N+]([O-])OC1CO[C@H]2C(O[N+](=O)[O-])COC12 (some centres undefined),-1%,-2%,.,.,.,.
NCC[C@H](O)C(=O)N[C@H]1C[C@@H](N)[C@@H](O[C@H]2O[C@@H](CN)[C@@H](O)[C@@H](O)[C@@H]2N)[C@@H](O[C@H]2O[C@@H](CO)[C@@H](O)[C@@H]2O)[C@@H]1O,0%[20.6 µM],1%[20.6 µM],.,.,.,.
CCCCCCCCN1C(=O)[C@H](CC(=O)NCCc2ccccc2OC)C[C@@]2(C(=O)OC)CCCCC=C12,.,.,?,?,i,?
CC1(C)Cc2c(c(N3CCOCC3)nc3snc(N)c23)CO1,-6%,10µM*,i,20µM*,20µM*,11µM*
COc1ccc(CN2Cc3cnnn3-c3ccccc3C2c2ccccc2)cc1 (centres undefined),?,16µM*,?,?,?,?
CC(C)(C)OC(=O)c1c(N)n(Cc2ccco2)c2nc3ccccc3nc12,?,?,i,-5%,i,-9%
CNC(=O)Oc1ccccc1C(=O)Nc1ccccc1,1%,3%,.,.,.,.
NC(=O)C1(N2CCCCC2)CCN(CC(=O)Nc2ccc(Oc3ccccc3)cc2)CC1,7%,3%,13µM*,?,?,-26%
C=CCc1cc(C=C2C(=O)N(C)C(=O)N(C)C2=O)cc(OCC)c1OCc1ccccc1,4%,?,16µM*,?,?,?
SMILES,SW480 rereplic,MCF10A rereplic,KB-V1 MDR tox,HT1080 IDH1KD tx,KB-3-1 cytotox,HT1080NT lethal
N#CC1c2ccccc2-n2nncc2CN1Cc1cc(Cl)cc(Cl)c1 (centres undefined),?,6.5µM*,?,6.5µM*,5.8µM*,8.2µM*
COC(=O)[C@@]12CCCCN1[C@H](c1ccc(-c3ccc(Cl)c(Cl)c3)c(OC)c1)[C@H]1C(=O)N(C)C(=O)[C@H]12,-5%,-14%,i,13%,i,16%
CCC12CN3CC(CC)(CN(C1)C3c1c(C)[nH]c(=O)[nH]c1=O)C2=O (centres undefined),.,.,?,.,i,.
COC(=O)C1=C(c2cccc(OCc3ccccc3)c2)C[C@@H]2CC[C@H]1N2C(=O)NC1CCN(Cc2ccccc2)CC1,-1%,23%,i,?,?,23µM*
CCS(=O)(=O)C(C)(C)S(=O)(=O)CC,-1%,12%,.,.,.,.
C=CCc1cc(C=C2C(=O)NC(=O)NC2=O)cc(OC)c1OCc1ccc(C(=O)O)cc1,-34%,?,i,8%,i,-6%
O=c1oc2ccccc2c(O)c1C(c1ccccn1)c1c(O)c2ccccc2oc1=O,-7%,-3%,i,0%,i,-2%
CN1C(=O)C(O)N=C(c2ccccc2)c2cc(Cl)ccc21 (centres undefined),-11%,2%,.,.,.,.
Cc1c(C)c2c(OCC(=O)N[C@@H](C)C(=O)O)cc3c(c2oc1=O)CCC(C)(C)O3,-2%,-21%,i,18%,i,18%
O=C(Nc1ccc2c(c1)OCO2)c1cccn(Cc2ccc(F)cc2)c1=O,.,.,i,.,i,.
CCCCCCn1c(=O)c(C(=O)Nc2nc(CC(=O)OCC)cs2)c(O)c2ccccc21,-32%,?,2.1µM*,-6%,?,2%
COc1cccc(NP(=O)(Oc2ccccc2)Oc2ccccc2)c1,16µM*,3.3µM*,i,?,5.8µM*,?
Nc1ccccc1C(=O)OCC(=O)N1CCc2ccccc21,1%,0%,i,18%,i,14%

# Screening results deposited in PubChem by National Center for Advancing Translational Sciences (NCATS).
